According to PubChem BioAssay:

These compounds were tested on XIP peptide (Xip251-270) binding (assay: small-molecule binders of XIP peptide, primary screen, biochemical, small-molecule microarray, fluorescence 635/667 nm, 0.1 µg/mL protein (AID 1182)). Details: fluorescent protein binding, 635 nm, higher = more signal, called active from +8 up or from −8 down.

Composite z-score, inactive:
COC(=O)[C@@H]1N=C(c2ccc(OCCCO)cc2)O[C@@H]1c1ccccc1 0.178
COCCOC(=O)N1C(=O)[C@@]2(c3ccccc31)[C@H](c1ccc(O)cc1)N1[C@H](c3ccccc3)[C@H](c3ccccc3)OC(=O)[C@H]1[C@@H]2C(=O)N1CCN(c2ncccn2)CC1 1.84
CC(C)[Si]1(C(C)C)OCc2cc(-c3ccc(-c4ccc(Cl)c(Cl)c4)o3)nc(-c3ccccc3)c21 -0.325
[N-]=[N+]=Nc1ccccc1[C@H]1OC(c2ccc(OCCCO)cc2)=N[C@@]1(Cc1ccccc1)C(=O)NCCN1CCOCC1 0.0125
CC(C)[Si]1(C(C)C)OCc2cc(C3CC3)nc(-c3ccc(Oc4ccccc4)cc3)c21 -0.495
[N-]=[N+]=Nc1ccccc1[C@@H]1OC(c2ccc(OCCCO)cc2)=N[C@]1(Cc1ccccc1)C(=O)O 0.315
CO[C@H]1O[C@H](CO)[C@@H](OC(=O)Nc2ccc(Br)cc2)[C@@H]2OC(=O)[C@@H](Cc3ccccc3)C/C=C/C[C@H](Cc3ccccc3)C(=O)O[C@@H]12 0.491
CS(=O)(=O)CCOC(=O)C1=CC(c2ccc(CO)cc2)=CC(C2CC2)N(Cc2sc3ccccc3c2Cl)C=C1C(=O)OCCS(C)(=O)=O (stereo unspecified) 0.766
COC(=O)[C@@]1(Cc2ccccc2)[C@H]2c3cc(C(=O)N(C)C)n(Cc4ccc(C)o4)c3C[C@H]2CN1C(=O)c1ccccc1 0.681
CCCC[C@@H](O)C1=C(COC)C[C@H]2C(=O)N(Cc3ccccc3)C(=O)[C@H]2[C@H]1CO 1.47
NC(=O)[C@H]1[C@@H]2C(=O)O[C@@H](c3ccccc3)[C@@H](c3ccccc3)N2[C@@H](c2ccc(OCCO)cc2)[C@]12C(=O)Nc1ccc(C#CCCO)cc12 0.32
CCCCC[C@H]1OC[C@@]23C=C(Br)[C@@H](CC12)[C@@]1(CO1)C3=O (stereo partly specified) -0.311
C=C(C(=O)CC[C@H](OC(=O)c1ccccc1-c1ccccc1C(=O)O)c1cccc(OCCO)c1)C(C)C -0.145
C=CCNC(=O)[C@@H]1[C@H]2C(=O)O[C@H](c3ccccc3)[C@H](c3ccccc3)N2[C@H](c2ccc(OCCO)cc2)[C@@]12C(=O)N(C(=O)OCCOC)c1ccc(C#Cc3ccc(OC)cc3)cc12 0.448
NCCCCCCNC(=O)[C@@H]1C[C@@H]2C(=O)N[C@@H](CCCCN)C(=O)N2[C@@H]1c1ccc(O)cc1 2.07
COc1cc2c(cc1O)C=[N+](Cc1sc3ccccc3c1Cl)CC2 0.669
CC(C)N1C(=O)c2ccccc2[C@@H](C(=O)NCCN2CCOCC2)[C@@H]1c1ccc(CO)cc1 0.122
COCCOC(=O)N1C(=O)[C@@]2(c3cc(C#CCCO)ccc31)[C@H](c1ccc(OCCO)cc1)N1[C@H](c3ccccc3)[C@H](c3ccccc3)OC(=O)[C@H]1[C@@H]2C(=O)Nc1nc2ccccc2s1 0.514
CCCCN1CC=CC23O[C@@H]4/C=C\CCCOC(=O)C4[C@H]2C(=O)N(CCO)[C@@H]3C1=O (stereo partly specified) 0.51
Oc1ccc2cc[n+](Cc3cc4c(cc3Br)OCO4)cc2c1 0.425
CCOC(=O)C[C@H]1[C@H](OC(=O)c2ccc(C(=O)c3ccccc3)cc2)[C@@H](NC(=O)CC(C)C)c2cc(OCCCO)ccc2N1C(=O)c1ccccc1 0.786
C=CCOC(=O)[C@@H]1[C@H]2C(=O)O[C@H](c3ccccc3)[C@H](c3ccccc3)N2[C@H](c2ccc(OCCOC(=O)[C@@H]3C[C@@H]4C(=O)N[C@@H](CCCC[N+](C)(C)C)C(=O)N4[C@@H]3c3ccc(O)cc3)cc2)[C@@]12C(=O)Nc1ccc(I)cc12 0.481
COc1ccc(CCNC(=O)[C@@]2(c3ccc([N+](=O)[O-])cc3)CC(=O)N(C3CCCCC3)[C@@H]2c2ccc(CO)cc2)cc1 1.48
CN(C)C(=O)[C@]1(Cc2ccccc2CN=[N+]=[N-])N=C(c2ccc(OCCCO)cc2)O[C@@H]1c1ccccc1 0.908
Cc1ccc(C(C)CC(O)C2C=CC3C(=O)N(c4ccccc4)C(=O)C3N2Nc2ccccc2)o1 (stereo unspecified) 0.0436
O=C(c1ccccc1)N1C(=O)[C@]2(Cc3ccccc31)N=C(c1ccc(OCCCO)cc1)O[C@@H]2c1ccccc1 0.409
